Only a selection was taken, and hits are over-represented in it overall.
IL-1B inflam inh – inflammasome signaling inhibition, IL-1 beta readout | THP-1 LPS/ATP IL-1B secretion, AlphaLISA, 16 h; hits give low values | activity change, % at 57.5 µM | actives 4.7% (n = 360,000); in the data active means activity change below about -50%; inconclusive means mostly about -30% to -49%
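Secreted IL-1B measured by AlphaLISA bead assay after 16 h compound exposure of THP-1 cells; compounds (final up to 57.5 uM) added 1 h before LPS (250 ng/mL) and ATP (1.25 mM) stimulation; lower signal means less secretion.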
HT1080 IDH1KD tx – toxicity to HT-1080 IDH1 knockdown cells (counter line). HT-1080 IDH1 knockdown viability, ATP luminescence, 48 h. Potency, µM (highest dose often 46.1 µM), for inactives: at the highest dose activity, negative = toxicity, actives largely listed as cytotoxic. actives 2% (n = 360,000);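 further: potency means the concentration at half of the fitted maximal effect; 0% = DMSO wells and -100% = cell-free medium wells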
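Knockdown cells (IDH1KD HT-1080) received compounds 2 h after plating at 750 cells/well and were kept 48 h at 37 °C in 5% FBS RPMI. A CellTiter-Glo luminescence read gave % activity for curve fitting.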
ALOX12 inh – ALOX12 (human) lipoxygenase inhibition. P18054. purified 12hLO, xylenol orange hydroperoxide absorbance. Potency, µM (series often up to 108 µM), for inactives: top-dose activity change, negative = inhibition, actives largely listed as inhibitors. actives 1.1% (n = 580,000). AID 1671190; further: potency means the concentration at half of the fitted maximal effect
Target sequence (P18054 whole entry, looked up): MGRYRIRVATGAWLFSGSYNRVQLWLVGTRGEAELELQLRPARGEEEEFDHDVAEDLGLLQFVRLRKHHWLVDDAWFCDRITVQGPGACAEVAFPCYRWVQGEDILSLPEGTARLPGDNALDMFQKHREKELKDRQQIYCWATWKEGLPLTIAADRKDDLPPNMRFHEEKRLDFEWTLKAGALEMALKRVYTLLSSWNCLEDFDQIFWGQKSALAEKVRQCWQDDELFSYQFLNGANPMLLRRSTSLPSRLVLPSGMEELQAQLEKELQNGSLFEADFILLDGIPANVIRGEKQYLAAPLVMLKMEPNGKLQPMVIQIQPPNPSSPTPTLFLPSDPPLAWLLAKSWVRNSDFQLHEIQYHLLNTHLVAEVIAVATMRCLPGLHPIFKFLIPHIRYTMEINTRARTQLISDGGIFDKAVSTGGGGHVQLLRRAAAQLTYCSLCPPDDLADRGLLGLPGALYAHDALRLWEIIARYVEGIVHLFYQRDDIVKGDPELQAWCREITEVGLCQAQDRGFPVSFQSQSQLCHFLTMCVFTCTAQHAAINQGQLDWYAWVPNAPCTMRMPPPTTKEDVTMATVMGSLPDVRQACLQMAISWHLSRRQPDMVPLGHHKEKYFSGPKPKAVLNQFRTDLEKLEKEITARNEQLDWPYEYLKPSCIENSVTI
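Purified human 12hLO (150 nM final) in 25 mM Hepes, 0.01% Triton X-100, pH 7.0 was preincubated 15 min at room temperature with compound. Then 40 uM arachidonic acid was added, 30 min. Hydroperoxide was read by Fe-XO absorbance ratio 573/405 nm.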
DT40 TDP1 CPT – growth inhibition of DT40 Tdp1-/-;hTDP1 cells with camptothecin (screen for TDP1 inhibitors); Potency, µM (titrated, usually from 46.2 µM), for inactives: at the highest dose activity change, negative = growth inhibition, most hits filed as inhibitors; actives 12% (n = 420,000); AID 686979; chicken DT40 Tdp1-/-;hTDP1 cells + 20 nM CPT, ATP luminescence, 48 h; further: potency means the concentration at half of the fitted maximal effect; nearly all actives have a fitted effect of over 55% in size
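Chicken DT40 Tdp1-/- cells complemented with human TDP1, 400 cells/well, exposed to compounds plus 20 nM camptothecin for at least 48 h at 37 C; viability read as ATP content by CellTiter-Glo luminescence.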
HT1080NT lethal – kills 2HG-producing HT-1080-NT fibrosarcoma cells. Potency, µM (titrated, usually from 46.1 µM), without a hit: at the top dose activity, negative = less viability, hits mostly cytotoxic. HT-1080-NT fibrosarcoma viability, CellTiter-Glo ATP luminescence, 48 h. actives 1.6% (n = 360,000);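 further: NT is the 2HG producing partner of a matched IDH1 knockdown line; potency means the concentration at half of the fitted maximal effect; 0% = DMSO-treated cells and -100% = media-only wells without cells; nearly all actives have a fitted effect of over 55% in size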
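Read-out is CellTiter-Glo luminescence after 10 minutes at room temperature, following 48 hours' compound treatment of HT-1080-NT cells (750 cells/well, RPMI, 5% FBS, 37 degrees C).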
DT40 TDP1 no CPT – qHTS for Inhibitors of human tyrosyl-DNA phosphodiesterase 1 (TDP1): qHTS in cells in absence of CPT | DT40 Tdp1-/- hTDP1 cells, no CPT, ATP luminescence, 48 h | Potency, µM (highest dose often 46.2 µM), for inactives: at the top dose activity change, negative = growth inhibition, hits mostly inhibitors | actives 15% (n = 420,000) | AID 686978, 2013; further: potency means the concentration at half of the fitted maximal effect; nearly all actives have a fitted effect of over 55% in size
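Growth of hTDP1-complemented DT40 Tdp1-knockout cells is measured by ATP luminescence after at least 48 hr compound exposure at 37 °C, with DMSO substituting for the 20 nM CPT used in the parallel screen.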
* marks the source's active call; other numbers are inactive results; ? = inconclusive; nt = no result given; [ ] = another dose, or the depositor's remark. Unless noted, the call rests on the fitted dose curve; in most records, active means well fitted curve in the direction sought with a large enough effect; inconclusive means small, poorly fitted or top-dose-only effect, or another doubt; inactive means no such curve, though single readings can be large; an effect the other way counts as inactive or inconclusive. Unless noted, on the % scale 0 is the no-effect control and ±100 the full control effect.

SMILES	IL-1B inflam inh	HT1080 IDH1KD tx	ALOX12 inh	DT40 TDP1 CPT	HT1080NT lethal	DT40 TDP1 no CPT
C=C1/C=C(\C)C(C)(O)CC(O)CC(=O)C(O)C(O)C(C)CC(C)OC(=O)/C(C)=C/CC/C=C/C(OC)C(O)CC(C)C1 (stereo not drawn)	-53*	11%	nt	?	12%	?
CCOc1ccc2[nH]c(=O)c(CN(Cc3ccccc3)C(=O)N3CCCC3)cc2c1	-18	4%	0%	21µM*	5%	?
Cc1ccc(-c2nc3cccc(C)n3c2Nc2ccc(F)cc2)o1	nt	-20%	nt	?	-19%	10µM*
CSCC[C@@H]1NC(=O)c2cc(NC(=O)Cn3ccc4ccccc43)ccc2NC1=O	nt	nt	35µM*	nt	nt	nt
CN(Cc1ccc(C(N)=O)cc1)Cc1ccsc1	nt	nt	4%	nt	nt	nt
N#CC1=C(N)C2=CCCC[C@H]2[C@H](c2ccc(Br)cc2)C1(C#N)C#N	-95*	-5%	nt	?	-4%	?
O=C(c1ccccn1)N1CCC(Cc2nc(C3CCOCC3)no2)CC1	nt	nt	15%	nt	nt	nt
Cc1cc(Cl)cc(Cl)c1CNCC1(O)CCCNC1 (stereo not drawn)	nt	nt	55%	nt	nt	nt
CN1CCN(C2Cc3cc(F)ccc3Sc3ccc(Cl)cc32)CC1 (stereo not drawn)	?	?	11%	?	-24%	?
Fc1cc(F)cc(Cc2nc3nccc(-c4ccco4)n3n2)c1	nt	nt	17%	nt	nt	nt
COCC(C)NS(=O)(=O)c1c(C)c(C)cc(C)c1C (stereo not drawn)	nt	nt	-3%	nt	nt	nt
COc1ccc(-c2cc(-c3nnc(COC(=O)C4CC4)o3)c3ccccc3n2)cc1OC	10	1%	-5%	?	-10%	9.2µM*
COc1ccc(CNC(=O)c2ccc(N3CCC4(CC3)CC(c3ccc(Cl)cc3)=NO4)c(NC(=O)Cc3ccc(F)cc3)c2)cc1	32	-3%	-13%	2%	3%	-6%
Cc1ccc(S(=O)(=O)Nc2ccc3c(c2)nc2n3CCN(Cc3ccccc3)C2)cc1	-69*	-22%	-12%	16µM*	-14%	?
COCCNC(=O)C1(C)CCCN(Cc2ccc(OCc3ccccc3)cc2)C1 (stereo not drawn)	-23	-11%	-4%	26µM*	-5%	21µM*
O=C(COc1ccc(C(=O)c2ccccc2)cc1)OCCOc1cccc(Cl)c1	nt	nt	-20%	nt	nt	nt
C/C=C/Cn1c(SCc2ccccc2Cl)nc2c1c(=O)[nH]c(=O)n2C	nt	nt	-23%	nt	nt	nt
CC(C)(C)OC(=O)N1CCC(c2c(C(=O)Nc3ccc4c(c3)OCCO4)cnn2-c2ccc(F)cc2)CC1	nt	nt	0%	?	nt	18µM*
COc1ccc(NC(=O)c2nc(S(=O)(=O)Cc3ccc(C)cc3)ncc2Cl)cc1	nt	nt	-24%	16µM*	nt	2.1µM*
CCOC(=O)N1CCC2(CC1)C(C#N)=C(N)Oc1c2sc2nc(C)cc(C)c12	-14	?	-29%	?	?	16µM*
COc1cc(NC(=O)c2cccnc2SC)cc(OC)c1OC	22	-2%	-5%	13%	-2%	2%
COc1ccc(C(=O)COC(=O)Cc2coc3cc4c(cc23)CCC4)cc1OC	nt	nt	45%	nt	nt	nt
COc1ccc(N2CCN(c3ncnc4c3nnn4C)CC2)cc1	nt	nt	-27%	?	nt	?
